Measurements from the supplement of paper PMC11417369.
Over roughly 25,000 sequences, “ln(normalized median fluorescence intensity)” has its median near 7.1; the highest 2% begin near 10. The full list was thinned out, with the highest values kept by preference.

Tested on: PfSIP2 AP2 domain 1 (GST-tagged)
Experiment: gcPBM binding intensity (ln(normalized median fluorescence intensity)); higher = stronger DNA binding
How it was run: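 An Agilent 4 × 180k array of primer-extended double-stranded 36-bp intergenic genomic probes, with negative controls, was incubated for 1 h with GST-tagged P. falciparum DNA-binding domains expressed in E. coli. Alexa488 anti-GST antibody detected bound protein, scanned at 488 nm. Binding intensity is the highest Masliner-normalised natural-log median intensity across replicate spots of either probe orientation.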

| Sequence | gcPBM binding intensity (ln) |
| --- | --- |
| GTTCATTCATTTTAATGTACAAATTTAACTTTTTCT [XGTACX_site680] | 6.91 |
| TAATACCATTGTCATGCATGCACATTATTACTCTAA [TGCATGCA_site160] | 7.38 |
| CATACATATACTTTGTGTACATATATATATTATATA [XGTACX_site97] | 7.51 |
| TCAGATCCATAGAAGGTGCAAATAACAAAAATACAA [GTGCAC_site9610] | 10.9 |
| TGTATAATATTTGGTGCACACAAATTAACAACTGTT [CACACA_site9245] | 11.4 |
| ATATTTTTATTAGTAGTGCAATTTAGTGTATATATA [GTGCAC_site9542] | 8.39 |
| ATAAACATATAAAAAGTGCATATTCATATATCTACT | 8.7 |
| GGCATTTTATGAAGTAGTACCATAAATATTAAAGAT [XGTACX_site5287] | 7.32 |
| ATATATATATAGTGCACACATATAAAATATATATAA [CACACA_site2745] | 10.3 |
| AATAAATAAATATATATATATATATAATATCATAAA [CACACA_negctrl_site337] | 7.29 |
| CAAATAATATTATGAAGTACTTCAAATTTTGAAAGA [XGTACX_site2530] | 6.98 |
| AAATTGAGACAACAGGTGCATATAAATATACAGTGT [GTGCAC_site9634] | 10.6 |
| TATATATATATATGAGTGCATATGTGTAATATAAAA | 9.27 |
| AGGTAGAAAAAAGACACACACATTATGTATATATAT [CACACA_site377] | 7.6 |
| AAAAAATTAACGAGTGCACACATATTTAGATAAAAT [CACACA_site8958] | 10.6 |
| TTAAAAGTAAGCAAAGTGCATATAACAAAAGTAAAG | 8.19 |
| CTTGGGAAGTATTCAGTGCAAAATATAAGCAGGTCA [GTGCAC_site9758] | 7.75 |
| GCACCCTGTATGAATGCACACATTCATAGAATTGCT [CACACA_site5475] | 8.46 |
| ATATTTCATTTTTGTACACACAACGTTGGAGGGTTT [CACACA_site3043] | 7.18 |
| TATATATATATATTCACACATAAATATATGCACCCA [CACACA_site4263] | 11.6 |
| AATGTGATAATATACACACACGCATATATATATATA [CACACA_site323] | 9.89 |
| ATATATTGCACTTTTTGTACATAATGAAAAATTTTT [XGTACX_site8223] | 8.1 |
| TACATCATCTATAAGGTGCATTTTAGTTCTATTAAA | 10.8 |
| ATATATATATATATTGCACACATATAAATATATATA [CACACA_site8167] | 9.22 |
| TATTATTTTTCATATGCATGCAAAAATAAAAAAATA [TGCATGCA_site350] | 7.05 |
| TTCTTTTTTTTTAAAACAAACAAACAAACAAACAAA [CACACA_negctrl_site832] | 7.06 |

| Sequence | gcPBM binding intensity (ln) |
| --- | --- |
| TTGACAGGAACGTTGGTGCACGTACTGTTTTTCTTT [GTGCAC_site9389] | 10.7 |
| ATTTTTTTGGTAATTTGTACATAATATATACATAAT [XGTACX_site3742] | 7.21 |
| AATTTCTTTTTCGATATACACACTGTATGTGTCTAA [CACACA_site3975] | 6.94 |
| GAAATTTTTAATGTGGTGCACAGGAAATTTTTTCTT | 11 |
| TTAATTTATAAAAACACACACAGGTAAAAAGGTGCA [CACACA_site1177] | 9.31 |
| TGTAGAAATGGGTGCACACACATATATAATATATAT [CACACA_site2507] | 12.3 |
| AAATAATATATTCTATATAATAAATTATAAATATAA [GTGCAC_negctrl_site558] | 6.58 |
| TAAAAAAAAACATATACACACAAAAACGTACACATA [CACACA_site1354] | 7.29 |
| TAAATTATATTATGCACACTTAAAAATATATTTAAC [CACACA_site3512] | 9.01 |
| TTTTAAAAACGGCATGCATGTAATACATGGAAGGAA [TGCATGCA_site480] | 7.46 |
| TATGAAGTACACAATACACACTAATTATATATAAAT [CACACA_site5444] | 6.91 |
| ATATATATATATAATAAACACACAAATAGATATAAC [CACACA_site9234] | 9.02 |
| AAAAGGAACGGACACACACACATATATATATATATA [CACACA_site5894] | 9.31 |
| TTCATTAAAATTATTACACACAGTTCTTCAACCAAA [CACACA_site3504] | 6.84 |
| TAAATATATAAATACACACAAACATACATATATATA [CACACA_site4050] | 7.55 |
| AAAAAAAAAAAAAAAGGTACAGTAAAAAATTCCTCT [XGTACX_site5947] | 7.41 |
| TAGCTGTTCAAAAAATGTACATATATAATATATATA [XGTACX_site5842] | 7.49 |
| AAATAGTTGTTAAAGGTGCACAATATGGATATAAGA | 11.2 |
| CTTTCTATATAAAATCGTACATATATAATATTATAT [XGTACX_site5807] | 7.3 |
| ATAATATTCGAGTGTGCACACAAACATACATATATA [CACACA_site3396] | 8.79 |
| ATTAAAAAAAAAGAGCGTACAAATAATTACTTCTTT [XGTACX_site8262] | 6.83 |
| AAAATGAACAGACACACACACATATTTATATTTATA [CACACA_site7182] | 6.96 |
| GATGTTTCTATTTTAGTGCATTTTAAATAAATAAAT | 9.4 |
| CCAGTGTGCACCTTGCGTACATATTAAATTAATTAA [XGTACX_site3729] | 12.2 |
| AAATATAAAGTGCACACACACAAAAAAAGAAAAAAA [CACACA_site6452] | 11.2 |
